Here are results for 18 compounds from PubChem BioAssay (EPA / NIEHS).

The source made the active and inactive calls. The calls were made as follows: active = hit-call score of the fitted dose curve at least 0.9, where 1 is the maximum; inactive = score below 0.9.

Holding throughout (settings): mRNA level, 48 h; actives raise or lower the signal
Read-out in assay [1]: Insulin Like Growth Factor 1 (IGF1), IGF1 (gene 3479)
The assay is described as follows: LTEA_HepaRG_IGF1: Life Technologies and Expression Analysis (LTEA) Assay for Insulin Like Growth Factor 1 (IGF1) using HepaRG (AID 2283506). The method in brief: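 Endpoint: IGF1 mRNA change by qRT-PCR, housekeeping-normalized, fitted bidirectionally relative to 0.5% DMSO vehicle. Human HepaRG cells were treated 48 h in serum-free induction medium, eight half-log concentrations topping at 100 uM.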

Read-out in assay [2]: Intercellular Adhesion Molecule 1 (ICAM1), ICAM1 (gene 3383)
The assay is described as follows: LTEA_HepaRG_ICAM1: Life Technologies and Expression Analysis (LTEA) Assay for Intercellular Adhesion Molecule 1 (ICAM1) using HepaRG (AID 2283507). Put shortly: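 ICAM1 transcript levels measured by qRT-PCR, normalized to three housekeeping genes (ACTB, GAPDH, POLR2A), after 48 h chemical exposure of HepaRG cells. Duplicate eight-point half-log series from 100 uM in 0.5% DMSO; gain or loss fitted against vehicle.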

Read-out in assay [3]: Insulin-like growth factor-binding protein 1 (IGFBP1), IGFBP1 (gene 3484)
The assay can be described thus: LTEA_HepaRG_IGFBP1: Life Technologies and Expression Analysis (LTEA) Assay for Insulin-like growth factor-binding protein 1 (IGFBP1) using HepaRG (AID 2283508). The method in brief: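 Read-out is qRT-PCR transcript level normalized to three housekeeping genes, fitted in both directions against 0.5% DMSO. Differentiated HepaRG cells received eight half-log concentrations (top 100 uM) in duplicate for 48 h in serum-free induction medium.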

Read-out in assay [4]: Interleukin 6 (IL6), IL6 (gene 3569)
The assay is described as follows: LTEA_HepaRG_IL6: Life Technologies and Expression Analysis (LTEA) Assay for Interleukin 6 (IL6) using HepaRG (AID 2283509). Put shortly:
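Transcript levels, normalized to three housekeeping genes, were quantified by qRT-PCR after 48 h chemical treatment of HepaRG cells. Eight-point half-log series from 100 uM in 0.5% DMSO, duplicates. Fitted both directions against DMSO baseline.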

Read-out in assay [5]: Interleukin 6 Receptor (IL6R), IL6R (gene 3570)
The assay is described as follows: LTEA_HepaRG_IL6R: Life Technologies and Expression Analysis (LTEA) Assay for Interleukin 6 Receptor (IL6R) using HepaRG (AID 2283510).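 As to AC50: differentiated human HepaRG liver cells in serum-free induction medium.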 The method in brief: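 In this HepaRG screen, test chemicals act on cells for 48 h at up to 100 uM (eight half-log points, duplicate wells). IL6R expression is quantified by qRT-PCR after normalization to ACTB, GAPDH and POLR2A, with DMSO as baseline.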

Read-out in assay [6]: Potassium channel subfamily K member 1 (KCNK1), KCNK1 (gene 3775)
The assay can be described thus: LTEA_HepaRG_KCNK1: Life Technologies and Expression Analysis (LTEA) Assay for Potassium channel subfamily K member 1 (KCNK1) using HepaRG (AID 2283511). Put shortly:
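KCNK1 transcript measured by TaqMan qRT-PCR against three housekeeping genes, after HepaRG cells were treated 48 h with eight half-log concentrations (top 100 uM, 0.5% DMSO). Curves fitted bidirectionally relative to vehicle.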

Read-out in assay [7]: Keratin 19 (KRT19), KRT19 (gene 3880)
The assay is described as follows: LTEA_HepaRG_KRT19: Life Technologies and Expression Analysis (LTEA) Assay for Keratin 19 (KRT19) using HepaRG (AID 2283512). The method in brief: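 KRT19 transcript measured by TaqMan qRT-PCR, referenced to three housekeeping genes, after HepaRG cells received test chemicals for 48 h. Eight half-log concentrations, top 100 uM, 0.5% DMSO vehicle; increases and decreases both fitted.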

Read-out in assay [8]: JUN Transcription Factor, JUN (gene 3725)
The assay is described as follows: LTEA_HepaRG_JUN: Life Technologies and Expression Analysis (LTEA) Assay for JUN Transcription Factor using HepaRG (AID 2283513). The method in brief: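 Gene-expression endpoint: JUN mRNA (qRT-PCR, normalized to three reference genes) in HepaRG cultures treated 48 h with chemicals, duplicate wells, 100 uM maximum with half-log dilutions; bidirectional fitting relative to 0.5% DMSO.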

Read-out in assay [9]: Lipase C (LIPC), LIPC (gene 3990)
The assay can be described thus: LTEA_HepaRG_LIPC: Life Technologies and Expression Analysis (LTEA) Assay for Lipase C (LIPC) using HepaRG (AID 2283514). Put shortly:
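LIPC expression was quantified by qRT-PCR against three housekeeping genes (ACTB, GAPDH, POLR2A). Differentiated human HepaRG cells received eight half-log doses (top 100 uM, 0.5% DMSO) in duplicate for 48 h; fitting bidirectional relative to DMSO.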

Read-out in assay [10]: Lipoprotein lipase (LPL), LPL (gene 4023)
The assay is described as follows: LTEA_HepaRG_LPL: Life Technologies and Expression Analysis (LTEA) Assay for Lipoprotein lipase (LPL) using HepaRG (AID 2283515). The method in brief:
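LPL transcript levels quantified by TaqMan qRT-PCR against three housekeeping genes after 48 h chemical treatment of HepaRG cells. Eight-point half-log series from 100 uM in 0.5% DMSO, tested in duplicate; bidirectional fitting versus vehicle.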

Take `N#CN=C1SCCN1Cc1ccc(Cl)nc1`: the result in assay [1], in assay [2], in [3], in [4], in assay [5] and in [6] was inactive. For the same compound, the result in [7], in assay [8], in assay [9] and in [10] was inactive.

With `Cc1cnc(C2=NC(C)(C(C)C)C(=O)N2)c(C(=O)O)c1` (centres undefined), the compound was called inactive in [1], in assay [2], in [3], in assay [4], in assay [5] and in [6]. The call in assay [7], in [8], in assay [9] and in assay [10] was inactive.

With `COP(=O)(OC)O/C(C)=C/C(=O)N(C)C`, the call in assay [1], in assay [2], in assay [3], in assay [4], in assay [5] and in assay [6] was inactive. Further, the call in [7], in assay [8], in assay [9] and in assay [10] was inactive.

As to `COCc1cnc(C2=NC(C)(C(C)C)C(=O)N2)c(C(=O)O)c1` (centres undefined), the call in assay [1], in [2], in [3], in assay [4], in assay [5] and in assay [6] was inactive. The outcome in [7], in assay [8], in [9] and in assay [10] was inactive.

Take `CC(C)=CC1C(C(=O)OCc2coc(Cc3ccccc3)c2)C1(C)C` (centres undefined): the outcome in assay [1], in [2], in assay [3], in assay [4], in [5] and in [6] was inactive. For the same compound, the outcome in assay [7], in assay [8], in [9] and in [10] was inactive.

Take `CS(=O)(=O)c1ccc(C(=O)C2C(=O)CCCC2=O)c([N+](=O)[O-])c1`: the compound was classed as inactive in assay [1], in assay [2], in [3], in assay [4], in assay [5] and in [6]. The compound was classed as inactive in assay [7], in assay [8], in [9] and in assay [10].

Turning to `CC(C)Nc1nc(Cl)nc(NC(C)C)n1`, the outcome in [1], in assay [2], in assay [3], in [4], in assay [5] and in [6] was inactive. The compound was classed as inactive in assay [7], in assay [8], in assay [9] and in assay [10].

As for `CCNP(=S)(OC)O/C(C)=C/C(=O)OC(C)C` (centres undefined), the concentration at half-maximal activity (AC50) in assay [1], in assay [7] and in assay [10] was 50 µM (active) each time. Besides, the compound was classed as inactive in assay [2], in [3], in [4], in assay [5], in assay [6] and in assay [8]. The result in [9] was inactive.

With `Nc1c(Cl)c(F)nc(OCC(=O)O)c1Cl`, the compound was called inactive in [1], in [2], in assay [3], in [4], in assay [5] and in assay [6]. Further, the compound was classed as inactive in assay [7], in assay [8], in [9] and in assay [10].

On to `CC(C)N1C(=O)N(c2ccccc2)CSC1=NC(C)(C)C`, for which the AC50 (usually the concentration giving half of the maximal activity seen) is 59.9 µM (active) in assay [1]; 74.6 µM (active) in assay [2]; 89.1 µM (active) in assay [3]; 77.1 µM (active) in assay [4]; 50 µM (active) in assay [7]; 72.2 µM (active) in assay [9]. Besides, the half-maximal activity concentration (AC50) in [10] was 78.7 µM (active). Moreover, the call in assay [5], in assay [6] and in assay [8] was inactive.

As to `CCOC(=O)C(C)OC(=O)c1cc(Oc2ccc(C(F)(F)F)cc2Cl)ccc1[N+](=O)[O-]` (centres undefined), the AC50 was 21 µM (active) in [1], 9.92 µM (active) in [4] and 13.3 µM (active) in assay [7]. For the same compound, the outcome in [2], in assay [3], in assay [5], in assay [6], in [8] and in [9] was inactive. Besides, in assay [10], the call was inactive.

For the compound `CCN(CC)C(=O)C(C)Oc1cccc2ccccc12` (centres undefined), the AC50 in assay [1] was 66.3 µM (active); in assay [5] it was 20.3 µM (active); in assay [7], 50 µM (active); in [9], 69.6 µM (active). Further, the outcome in assay [2], in [3], in assay [4], in assay [6], in [8] and in [10] was inactive.

For `Cc1cc(C)nc(Nc2ccccc2)n1`, the compound was classed as inactive in [1], in [2], in assay [3], in [4], in assay [5] and in assay [6]. Besides, the compound was called inactive in [8], in assay [9] and in [10]. Moreover, the AC50 in assay [7] was 18.7 µM (active).

As to `COC(=O)N(C(=O)N1CO[C@@]2(C(=O)OC)Cc3cc(Cl)ccc3C2=N1)c1ccc(OC(F)(F)F)cc1`, the AC50 in assay [1] was 4.25 µM (active); in assay [3] it was 40 µM (active); in assay [7], 16.9 µM (active); in assay [9] it was 40 µM (active); in assay [10], 2.97 µM (active). Moreover, the compound was classed as inactive in [2], in [4], in [6] and in assay [8].

In the case of `CCCN(CC)CC1COC2(CCC(C(C)(C)C)CC2)O1` (centres undefined), the result in assay [1], in assay [2], in assay [3], in assay [4], in [5] and in assay [6] was inactive. The call in assay [7], in assay [8], in [9] and in [10] was inactive.

Take `C=C(C)CN(CC)c1c([N+](=O)[O-])cc(C(F)(F)F)cc1[N+](=O)[O-]`: the compound was classed as inactive in assay [1], in assay [2], in assay [3], in [4], in assay [5] and in assay [6]. Also, the result in [7], in [8], in assay [9] and in [10] was inactive.

`CCC(C)n1c(=O)[nH]c(C)c(Br)c1=O` (centres undefined): the AC50 was 8.53 µM (active) in [1]; 18.1 µM (active) in assay [3]; 6.3 µM (active) in [5]; 11.8 µM (active) in [7]; 23.3 µM (active) in assay [9]; 14.4 µM (active) in [10]. Moreover, the outcome in assay [2], in [4], in assay [6] and in assay [8] was inactive.

As for `Nc1c(Cl)c(Cl)nc(C(=O)O)c1Cl`, the result in assay [1], in assay [2], in assay [3], in [4], in assay [5] and in assay [6] was inactive. The call in assay [7], in assay [8], in [9] and in assay [10] was inactive.
